# Data: PubChem BioAssay AID777 (Sanford-Burnham Center for Chemical Genomics, 2007)
# Screen size: about 96,000 compounds; about 19,000 (20%) were called active.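 The calls were made as follows: active = blocking of liver enzyme CYP2C9 beyond about 50% at 5 µM (limit read from the data); inactive = the rest.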 A selection follows.
# Biological target: Cytochrome P450 2C9 (Homo sapiens) (UniProt P11712)
# Test: blockers of cytochrome P450 2C9 activity – biochemical, luminescence, ADME assay, primary screen (AID 777)
# Settings: CYP2C9 Supersomes, luciferin-H conversion, at 5 µM, stronger effect = higher value
# Chain of Cytochrome P450 2C9 (Homo sapiens) (P11712 whole entry, looked up): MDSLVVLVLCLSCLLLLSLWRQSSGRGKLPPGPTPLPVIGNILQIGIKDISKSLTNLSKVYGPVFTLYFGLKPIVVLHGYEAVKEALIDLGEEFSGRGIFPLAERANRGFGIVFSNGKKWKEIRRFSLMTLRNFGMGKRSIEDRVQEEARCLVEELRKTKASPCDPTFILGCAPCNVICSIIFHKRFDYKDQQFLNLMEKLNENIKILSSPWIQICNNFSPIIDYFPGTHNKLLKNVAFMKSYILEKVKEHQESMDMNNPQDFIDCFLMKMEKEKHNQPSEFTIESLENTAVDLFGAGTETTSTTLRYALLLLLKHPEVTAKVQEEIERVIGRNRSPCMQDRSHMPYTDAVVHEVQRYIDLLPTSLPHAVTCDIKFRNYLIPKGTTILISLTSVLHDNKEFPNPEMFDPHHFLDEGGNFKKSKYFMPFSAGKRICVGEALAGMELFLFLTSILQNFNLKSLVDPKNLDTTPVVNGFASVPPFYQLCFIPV
row,Structure (SMILES),inhibition
1,COCCCNC(=O)Cn1cc(C(=O)C2CC2)c2ccccc21,11.2% (inactive)
2,COc1c(Cl)cc(C(=O)Nc2ccc(Cl)cn2)cc1Cl,-12.2% (inactive)
3,CCN1CCN(Cc2nc3c(c(=O)n(C)c(=O)n3C)n2CC(=O)c2ccccc2)CC1,29.8% (inactive)
4,Cc1ccc(-n2c(N)c(C(=O)N3CCOCC3)sc2=S)c(C)c1,8.6% (inactive)
5,COc1ccccc1-c1nnc(SCC(=O)N2CC(C)CC(C)C2)o1 (stereo not given),-292% (inactive)
6,c1ccc(Cc2nn3c(Cn4cnc5ccccc54)nnc3s2)cc1,24.4% (inactive)
7,Cc1cccn2c(=O)c(/C=C3\SC(=S)N(CC(C)C)C3=O)c(NCCCOC(C)C)nc12,27% (inactive)
8,CS(=O)(=O)c1sc2nc(-c3ccccc3)cc(-c3ccccc3)c2c1N,19% (inactive)
9,O=C(CCN1C(=O)COc2ccccc21)NCCCN1CCN(c2ccc(F)cc2)CC1,3.9% (inactive)
10,CCn1cc(C(=O)NCc2ccc(OC)cc2OC)c(=O)c2ccc(C)nc21,15.3% (inactive)
11,CN(Cc1nc2ccccc2c(=O)[nH]1)Cc1cc(=O)oc2ccc3ccccc3c12,34.3% (inactive)
12,COc1cccc(C(=O)c2cc3ccc(O)cc3oc2=O)c1,92.8% (active)
13,CCc1c(C)[nH]c(=S)c(C#N)c1C,16% (inactive)
14,Cc1oc(-c2ccccc2F)nc1CS(=O)(=O)CC(=O)NCCCN(C)C1CCCCC1,-10.6% (inactive)
15,COc1ccccc1N(CC(=O)N1CCCCC1)S(=O)(=O)c1ccccc1,56.8% (active)
16,C=CCn1c(SCc2nnc(-c3ccccc3)o2)nnc1C(O)c1ccccc1 (stereo not given),59% (active)
17,CC(=O)c1cc2c(cc1N)OCO2,3.4% (inactive)
18,Cc1nn(Cc2ccc(C(=O)N3N=C(C(F)F)CC3(O)C(F)F)cc2)c(C)c1[N+](=O)[O-] (stereo not given),25.2% (inactive)
19,CC(=O)Nc1cc2ccc(OC(C)=O)cc2oc1=O,-29.1% (inactive)
20,O=c1c2ccccc2c(-c2ccc(Br)cc2)nn1Cc1ccccc1,21.5% (inactive)
21,O=C(COc1cccc(-n2cnnn2)c1)NCCC1=CCCCC1,79.4% (active)
22,CCN(CC)C(=O)CSC1c2ccccc2C(=O)N1c1ccccc1 (stereo not given),-6.2% (inactive)
23,Cc1cccc(-n2ncc3c(N4CCc5ccccc54)ncnc32)c1,-9.6% (inactive)
24,OCCCN1c2ccccc2Nc2nnc(-c3ccccc3)cc21,46.3% (inactive)

row,Structure (SMILES),inhibition
1,Cc1sc2c(c1C)c(=O)n(-c1ccccc1)c1nncn21,-2.8% (inactive)
2,CC(C)C(=O)N1CCN(c2nc(-c3ccccc3)c3c(c2C#N)CC(C)(C)OC3)CC1,97.1% (active)
3,CCC(C(=O)Nc1ncccn1)(C(F)(F)F)C(F)(F)F,-8.6% (inactive)
4,CCn1c(=N)n(CC(=O)c2cccc(OC)c2)c2ccccc21,-13.2% (inactive)
5,CCN(c1ccccc1)S(=O)(=O)c1ccc(NC(=O)C(C)(C)C)cc1,31.5% (inactive)
6,O=C(Nc1nn(Cc2ccccc2F)cc1Br)c1cccs1,8% (inactive)
7,COc1ccc(C2C(C(C)=O)=C(O)C(=O)N2c2nccs2)cc1 (stereo not given),5% (inactive)
8,CCN1CCN(CCCCOc2ccccc2F)CC1,15.7% (inactive)
9,CC1CCC2(CC1)NC(=O)N(CC(=O)c1cccn1C)C2=O (stereo not given),-21.9% (inactive)
10,CC(C)CNC(=O)CC(c1ccccc1)c1c(O)ccc2ccccc12 (stereo not given),71.2% (active)
11,O=C(CCCC(=O)N(CC(=O)NC1CCCC1)Cc1ccccc1Cl)Nc1ccccn1,77.3% (active)
12,Cc1noc(C)c1C(=O)N1CCOCC1,-7.1% (inactive)
13,O=C(CN1CCN(c2ccc(Cl)cc2)CC1)N1CCCC1,57.4% (active)
14,Nc1nc(C23CC4CC(CC(C4)C2)C3)cs1,73.6% (active)
15,COc1ccc(CC(=O)Nc2ccc3c(c2)CCC3)cc1S(=O)(=O)N1CCOCC1,59.8% (active)
16,Nc1nc(Br)c2ccccc2c1-c1ccc(F)cc1,2.2% (inactive)
17,COc1cccc2c1OCC1COc3c(c(=O)n(C)c(=O)n3C)C21 (stereo not given),-6% (inactive)
18,CC1=CC(C)(C)Nc2ccc(OC(=O)C(Cc3ccccc3)N3C(=O)C4CCCCC4C3=O)cc21 (stereo not given),72.8% (active)
19,Cc1nnc(SCc2nc3ccccc3nc2C)s1,-5.7% (inactive)
20,CCCCOc1ccc(NC(=O)CSCC(=O)OCC)cc1,0.4% (inactive)
21,CN1c2ccccc2-c2nc3ccccc3n2C1c1ccco1 (stereo not given),45.9% (inactive)
22,COC(=O)N1CN(C(=O)OC)CN(C(=O)OC)C1,-12.2% (inactive)
23,O=C(NCCc1ccccc1)/C(=C\c1ccc([N+](=O)[O-])cc1)NC(=O)c1ccccc1,3.8% (inactive)
24,Cc1ccc(C2CC(=O)NC(SCC(=O)OCc3ccccc3)=C2C#N)o1 (stereo not given),97% (active)

row,Structure (SMILES),inhibition
1,CCOC(=O)COc1cc(OCC(=O)OCC)c2c(=O)cc(-c3ccccc3)oc2c1,70.3% (active)
2,CCCNS(=O)(=O)c1ccc2c(c1)CCCN2C(C)=O,4.5% (inactive)
3,Cc1cccn2c(=O)c3cc(C#N)c(=O)n(CCCN4CCOCC4)c3nc12,47% (inactive)
4,CCN1CCN(C(=O)c2ccccc2N(C)S(=O)(=O)c2ccc(C)cc2)CC1,-1.6% (inactive)
5,CCOC(=O)N1CCN(C(=O)Cc2ccc(-n3c(=S)[nH]c4ccccc4c3=O)cc2)CC1,11.8% (inactive)
6,CCOC(=O)N1CCN(C(=O)C2CCN(S(C)(=O)=O)CC2)CC1,-10.2% (inactive)
7,Cc1ccc2cc(C#N)c(SCC(=O)NCC3CCCO3)nc2c1C (stereo not given),-3.8% (inactive)
8,N#C/C(=C(\O)CCl)c1nnc2n1CCCCC2,3.8% (inactive)
9,Cn1c(/C(C#N)=C2/CCCCCN2)nc2ccccc21,29.5% (inactive)
10,CCC(=O)Nc1nc(OC)cc(OC)n1,2.1% (inactive)
11,CSc1ccccc1C(=O)Nc1cccc(C(C)=O)c1,27.8% (inactive)
12,Oc1ccc(/C=N/NC2=NCCCCC2)c(O)c1,-17.7% (inactive)
13,Cc1ccc(NC(=O)COc2ccc(-n3ccnc3)cc2)cc1Cl,95% (active)
14,COc1ccccc1NC(=O)CC(NCCN(C)C)C(=O)O (stereo not given),-1.4% (inactive)
15,Cc1ccc(C(=O)NCCNS(=O)(=O)c2ccccc2)cc1,60% (active)
16,CC1=C(C(N)=O)C(c2sccc2C)n2nnnc2N1 (stereo not given),-4.8% (inactive)
17,COc1ccc(OC)c(CNC(=O)C2CCCN(c3nc4ccccc4o3)C2)c1 (stereo not given),44.8% (inactive)
18,COc1ccc(Nc2nc(=O)[nH]nc2C)cc1,1.9% (inactive)
19,O=C(CSCc1c(F)cccc1Cl)NCC1CCCO1 (stereo not given),-7.5% (inactive)
20,Cc1ccc(C(=O)/C=C/c2c(C)nn(-c3ccccc3)c2Cl)cc1,90.4% (active)
21,COC(=O)C(C)n1cnc2c(nnn2-c2cccc(Cl)c2)c1=O (stereo not given),1.7% (inactive)
22,Cc1ccc(NC(=O)C(C)c2cccc(C(=O)c3ccccc3)c2)cc1 (stereo not given),57.9% (active)
23,CCOc1ccc2nc(N3CCCN(C(=O)Nc4ccccc4C)CC3)c(C#N)cc2c1,98.1% (active)
24,COc1ccc(NS(=O)(=O)c2ccc(NC(=O)C(C)(C(F)(F)F)C(F)(F)F)cc2)nn1,12.4% (inactive)

row,Structure (SMILES),inhibition
1,Cc1ccc(NC(=O)Nc2ccc3oc(C)nc3c2)cc1,8.7% (inactive)
2,CC1(C)CC(=O)C=C(NC2CC(C)(C)NC(C)(C)C2)C1,9.6% (inactive)
3,COc1ccc(CN2CCCCC2C)cc1OC (stereo not given),-9.7% (inactive)
4,Nc1nnc(C2CCCC2)s1,7.5% (inactive)
5,Cc1cc(OC(=O)c2c(Cl)cccc2Cl)nc(C)n1,2.9% (inactive)
6,CCCCCOC(=O)NCCOC(=O)Nc1ccc(C(=O)OCC)cc1,48% (inactive)
7,COCCCn1c(CCC(=O)O)ccc1-c1ccc(F)cc1,39.8% (inactive)
8,COc1ccc(CN2CN(C(C)C)CSC2=S)cc1,34% (inactive)
9,Cc1ccc(NC(=S)NCCN2CCOCC2)cc1,-12.4% (inactive)
10,CCOC(=O)N1CCN(C(=O)c2cn(C)c3ccc(S(=O)(=O)N4CCCC4)cc3c2=O)CC1,-6.2% (inactive)
11,ONC(=Nc1ccc(Cl)cc1)c1ccccc1Cl,40.4% (inactive)
12,COc1cc(OC)cc(-c2nc3nc(C)c(CCC(=O)NCc4ccco4)c(C)n3n2)c1,15.8% (inactive)
13,CCCc1nc2oc3c(OCC)ncnc3c2c2c1COC(C)(C)C2,-5.1% (inactive)
14,Cc1ccc(C(c2sc3nc(C)nn3c2O)N2CCN(c3ccccc3)CC2)cc1 (stereo not given),36% (inactive)
15,Cc1cccc2cc(C#N)c(N3CCCC3)nc12,-2.2% (inactive)
16,COC(=O)c1ccc(CSc2nncn2C)cc1,21.6% (inactive)
17,Cc1ccc(-c2noc(CSc3nnc(-c4ccncc4)n3-c3ccc(F)cc3)n2)cc1,70.7% (active)
18,c1ccc(-c2oc3ncnc(N4CCOCC4)c3c2-c2ccccc2)cc1,18.1% (inactive)
19,CCCC(NS(=O)(=O)c1ccc(OC)cc1)C(=O)O (stereo not given),12.5% (inactive)
20,O=C(CSCc1c(Cl)cccc1Cl)NN1C(=O)c2ccccc2C1=O,34.3% (inactive)
21,Cc1cc(=O)n2c3c(cccc13)CCC2,-60.9% (inactive)
22,Cc1ccc(CNC(=O)CN2CCN(Cc3ccc(Cl)cc3)C2=O)cc1,17.5% (inactive)
23,OC(COc1cccc(OCC(O)CN2CCCC2)c1)CN1CCCC1 (stereo not given),15.5% (inactive)
